Bioassay records (PubChem)
CYP2C9 inhib – inhibitors of human CYP2C9; 20% of 96,000 active; inhibition, % at 5 µM; P11712; CYP2C9 Supersomes, luciferin-H conversion, luminescence; AID 777;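 active = blocking of liver enzyme CYP2C9 beyond about 50% at 5 µM, limit read from the data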
CYP2C9 act – increases human cytochrome P450 2C9 activity; recombinant CYP2C9, luciferin-H conversion, luminescence; stronger effect = higher value; factor 1 = untreated enzyme, 0 = blocked; activation factor at 5 µM; 1.4% of 96,000 active; AID 1024;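 active = activation factor of 2 or more for CYP2C9 at a 5 µM dose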
CYP2C19 inhib – human CYP2C19 inhibition; inhibition, % at 5 µM; P33261; CYP2C19 Supersomes, luciferin-H EGE luminescence, 30 min; 21% of 96,000 active; AID 778;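 active = CYP2C19 inhibition above a set limit at 5 µM in the primary screen, cut at about 50% in these data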
CD11b adhes inh – inhibitors of human CD11b/CD18 binding to fibrinogen. inhibition, % at 10 µM. K562 CD11b/CD18 adhesion to fibrinogen, ATPlite luminescence; Mn2+ added to activate the integrin. AID 1497. P05107+P11215. 0.54% of 93,000 active;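 active = primary inhibition of 50% or more at 10 µM, then 40% or more on retest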
Target sequence (P05107 whole entry, looked up, other chains not shown): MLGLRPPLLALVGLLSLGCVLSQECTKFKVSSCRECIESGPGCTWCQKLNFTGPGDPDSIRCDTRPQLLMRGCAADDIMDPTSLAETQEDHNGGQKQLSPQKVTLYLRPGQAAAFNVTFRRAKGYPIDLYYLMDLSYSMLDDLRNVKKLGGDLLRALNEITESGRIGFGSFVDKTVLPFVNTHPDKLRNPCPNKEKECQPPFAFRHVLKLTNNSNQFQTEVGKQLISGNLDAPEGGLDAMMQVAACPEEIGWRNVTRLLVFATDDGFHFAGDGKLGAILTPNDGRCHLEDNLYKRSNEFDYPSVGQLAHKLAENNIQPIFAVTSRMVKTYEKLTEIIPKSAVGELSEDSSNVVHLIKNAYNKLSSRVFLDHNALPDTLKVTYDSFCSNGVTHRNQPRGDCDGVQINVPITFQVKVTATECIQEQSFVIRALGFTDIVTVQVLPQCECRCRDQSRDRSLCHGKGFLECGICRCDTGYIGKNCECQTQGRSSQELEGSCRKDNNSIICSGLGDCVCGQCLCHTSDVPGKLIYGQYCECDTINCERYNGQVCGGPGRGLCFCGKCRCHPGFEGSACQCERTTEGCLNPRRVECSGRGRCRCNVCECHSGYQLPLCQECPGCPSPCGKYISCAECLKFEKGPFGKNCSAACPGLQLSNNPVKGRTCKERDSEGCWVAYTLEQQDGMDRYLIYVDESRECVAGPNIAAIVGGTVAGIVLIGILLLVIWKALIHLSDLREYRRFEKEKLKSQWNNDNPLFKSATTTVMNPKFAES
CYP2C19 activ – activators of human cytochrome P450 2C19; P33261; recombinant CYP2C19, luciferin-H EGE luminescence; stronger effect = higher value; 0 = fully inhibited enzyme, 1 = untreated enzyme; activation factor at 5 µM; 96,000 tested, under 10 active; AID 1025;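 active = activation factor of at least 2 at 5 µM in the primary screen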
Mac1 fbg enh – increases human CD11b/CD18 adhesion to fibrinogen; P05107+P11215; K562 CD11b/CD18 adhesion to fibrinogen, ATPlite luminescence; activation, % at 10 µM; 0.07% of 93,000 active;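 active = 10 µM primary screen giving 50% or more activity, confirmed by 40% or more on retest at that dose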
Hits are given with their value; n = inactive; x = no result shown. A selection: hits, their analogues and other compounds. The true share with any hit is near 28%.

SMILES	CYP2C9 inhib	CYP2C9 act	CYP2C19 inhib	CD11b adhes inh	CYP2C19 activ	Mac1 fbg enh
Cc1cc(Nc2ccccc2)n(-c2ccccc2)n1	75	n	90	n	n	n
CC(C)Oc1ccc2c3c(c(=O)oc2c1)CCC3	n	n	78.6	n	n	n
COC(=O)c1ccc(COc2ncnc3c(Cl)cc(Cl)cc23)o1	62	n	n	n	n	n
Cc1ccc(C(C)NC(=O)c2c(C)noc2C)cc1C (configuration not stated)	n	n	61	n	n	n
CCc1nnc(NC(=O)CSc2nnc3ncccn23)s1	n	n	68.3	n	n	n
CC(C)COc1cccc(C(=O)NC(=S)Nc2cccc(NC(=O)c3ccccc3Cl)c2)c1	x	x	x	n	x	n
CCC(C)c1ccc(NC(=O)C2CC2)cc1 (configuration not stated)	n	n	n	n	n	n
O=C(Oc1ccc2c3c(c(=O)oc2c1)CCCC3)c1ccco1	n	2.1	n	n	n	n
CCCCCCn1c(=O)[nH]c2nc3cc(N)ccc3nc2c1=O	x	x	x	n	x	n
CC(C)NS(=O)(=O)c1ccc(OCC(=O)Nc2cccc3ccccc23)cc1	82.1	n	87.9	n	n	n
O=C(Nc1cc(C(F)(F)F)ccc1N1CCCCC1)c1ccc(Br)o1	n	n	n	n	n	n
CCOc1ccc(NS(=O)(=O)c2cc(NC(=O)c3cccc(C)c3)ccc2Cl)cc1	x	x	x	n	x	n
CCOc1ccccc1N(C(=O)c1ccco1)C(C(=O)NC1CCCC1)c1cccnc1 (configuration not stated)	n	n	56	n	n	n
O=C(N1CCOCC1)C1(c2ccc(Cl)cc2)CCCC1	n	n	88.3	n	n	n
CC(=O)NS(=O)(=O)c1cccnc1Nc1ccc(Cl)cc1	85	n	n	n	n	n
CCOc1ccc(-n2c(N)c(-c3nc4ccccc4n3C)c3nc4ccccc4nc32)cc1	x	x	x	n	x	n
CCn1c(Cc2cccs2)nnc1SCC(=O)Nc1ccc(OC)c(OC)c1	n	n	n	n	n	n
COc1ccccc1-n1c(SCC(=O)NC(C)(C)C)nc(O)c(Cc2ccccc2)c1=O	n	n	n	x	n	x
CCN(CC)C(=O)CSc1nc2ccccc2c(=O)n1-c1cccc(OC)c1	71	n	n	n	n	n
CCC1CCCCN1C(=O)N[C@@H](Cc1ccccc1)C(=O)O (some centres not stated)	n	n	n	n	n	n
COC(=O)CSc1nnc(CNC(=O)c2ccco2)n1-c1ccc(F)cc1	n	n	n	n	n	n
CCCn1c(SCC(=O)c2c[nH]c3ccccc23)nnc1-c1ccncc1	x	x	x	n	x	n
COc1ccc(S(=O)(=O)n2ccc(-c3cnc(-c4ccccc4)s3)n2)cc1	69	n	n	x	n	x
CC1Cc2ccccc2N1C(=O)CSc1nc(-c2ccco2)cc(C(F)(F)F)n1 (configuration not stated)	n	n	n	n	n	n
COC1=Cc2c(ccc3ccc(=O)oc23)OC1(C)C	n	n	n	n	n	n
SMILES	CYP2C9 inhib	CYP2C9 act	CYP2C19 inhib	CD11b adhes inh	CYP2C19 activ	Mac1 fbg enh
COC(=O)c1ccc(C(=O)OC)c(N)c1	n	n	n	n	n	n
CC(C)(C)OC(=O)N1CCC[C@H]1c1nnc(SCc2c(Cl)cccc2Cl)o1	78	n	71	n	n	n
CC(C)n1c(/C=C/c2ccccc2)nc2ccccc21	x	x	x	n	x	n
O=C(Cn1cnc2c(cnn2-c2ccccc2)c1=O)N1CCCc2ccccc21	n	n	n	n	n	n
CCOC(=O)c1sc2ncn(C(CC)C(=O)OCC)c(=O)c2c1C (configuration not stated)	83.0	n	60.0	n	n	n
O=C(c1ccccc1F)N1CCN=C1SCc1cccnc1	n	n	82	n	n	n
Cc1ccc([N+](=O)[O-])cc1NC(=O)CN1CCC(C)CC1	n	n	n	n	n	n
Cn1cccc1Cc1nnc(SCC(=O)NCc2ccccc2Cl)n1-c1ccc(F)cc1	62	n	52	n	n	n
Cc1c(C(=O)NCc2cccnc2)oc2ccc(S(=O)(=O)N3CCC4(CC3)OCCO4)cc12	n	n	n	n	n	n
Cc1nc2ccccn2c1C(=O)N=Nc1c(O)n(CCC(C)C)c2ccccc12	x	x	x	n	x	n
CC1(C)CC(=O)C=C(NCC(=O)O)C1	n	n	n	n	n	n
CCOCCCNC(=O)N[C@@H](Cc1ccccc1)C(=O)OC	n	n	n	n	n	n
CCCCCOc1ccc(C2C(C(C)=O)=C(C)Nc3ncnn32)cc1OC (configuration not stated)	54.0	n	n	n	n	n
Cc1cc(Nc2nnnn2-c2ccccc2)n(-c2ccc(Cl)cc2)n1	n	n	65	n	n	n
CCOC(=O)c1ccc(NS(=O)(=O)CC)cc1	80.1	n	67.3	n	n	n
N#C/C(C(=O)NCc1ccccc1)=C1/N=C(NC(=O)c2cccs2)c2ccccc21	x	x	x	n	x	n
CCOc1ccc(Br)cc1/C=N/O	n	n	n	n	n	n
N#Cc1nn(-c2ccccc2)nc1N1CCCCC1	51	n	n	n	n	n
C/C(=N/NS(=O)(=O)c1ccc(F)cc1)c1ccc(NC(=O)c2ccc(C)o2)cc1	94.9	n	n	n	n	n
CCCCOc1ccc(C(=O)N2CCC(C)CC2)cc1	54	n	70	n	n	n
CCOc1cc(C(=O)Nc2ccccc2N2CCN(S(C)(=O)=O)CC2)cc(OCC)c1OCC	n	n	n	n	n	n
O=C(NCc1ccc2c(c1)OCO2)c1ccc2c(c1)OCCO2	77.8	n	87.7	n	n	n
Cc1ccc2c(c1)-c1c(cnn1CC(=O)N(CCC#N)c1ccccc1)CO2	n	n	n	n	n	n
CCN(CC)C(=O)c1oc2ccc(S(=O)(=O)N3CCCCCC3)cc2c1C	n	n	50.9	n	n	n
CCOC(=O)C1CCCN(CCC(=O)Nc2ccccc2)C1 (configuration not stated)	n	n	n	n	n	n
Cc1c(Br)cc(C(=O)NCc2ccco2)c(C)c1C	n	2.7	77	n	n	n
CCOC(=O)c1oc2cc(O)ccc2c(=O)c1-c1ccc(OC)cc1	n	n	n	n	n	n
Brc1ccccc1-c1nnc2sc(-c3ccc4c(c3)OCCO4)nn12	96	n	74	n	n	n
